The values below come from PubChem BioAssay (EPA / NIEHS).

Inconclusive results are not listed. Activity calls are given as the source filed them. How the source made its calls: active means hit-call score of the fitted dose curve at least 0.9, where 1 is the maximum; inconclusive means response in the unintended direction; inactive means score below 0.9.

Nuclear receptor subfamily 1 group I member 3 (Homo sapiens), sequence (Q14994 whole entry, looked up): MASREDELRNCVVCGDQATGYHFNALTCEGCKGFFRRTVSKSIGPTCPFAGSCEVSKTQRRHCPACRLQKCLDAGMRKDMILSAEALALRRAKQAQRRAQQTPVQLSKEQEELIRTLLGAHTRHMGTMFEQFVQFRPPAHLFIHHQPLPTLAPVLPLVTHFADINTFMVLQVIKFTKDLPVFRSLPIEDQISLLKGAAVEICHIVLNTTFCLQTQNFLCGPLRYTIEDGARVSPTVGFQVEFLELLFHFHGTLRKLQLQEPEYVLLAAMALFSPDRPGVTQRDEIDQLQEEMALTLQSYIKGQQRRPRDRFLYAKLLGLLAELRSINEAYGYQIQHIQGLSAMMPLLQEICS

The assay deals with Nuclear receptor subfamily 1 group I member 3 (Homo sapiens) (UniProt Q14994). The assay is described as follows: ATG_CAR_TRANS: Attagene TRANS-FACTORIAL HepG2 Assay for human Constitutive Androstane Receptor (CAR) (AID 2282969).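 Further: activators raise reporter mRNA above DMSO so AC50 marks induction.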 The settings on record: HepG2 Attagene TRANS-FACTORIAL CAR reporter. Here is the method:
ATG_TRANS is a cell-based, multiplexed-readout assay that uses HepG2, a human liver cell line, with measurements taken at 24 hours after chemical dosing in a 24-well plate.ATG_CAR_TRANS is one of 30 assay component(s) measured or calculated from the ATG_TRANS assay. It is designed to make measurements of mRNA induction, a form of inducible reporter, as detected with fluorescence intensity signals by Reverse transcription polymerase chain reaction (RT-PCR) and Capillary electrophoresis technology.Data from the assay component ATG_CAR_TRANS was analyzed into 1 assay endpoint. This assay endpoint, ATG_CAR_TRANS, was analyzed in the positive analysis fitting direction relative to DMSO as the negative control and baseline of activity. Using a type of inducible reporter, measures of mRNA for gain-of-signal activity can be used to understand the reporter gene at the transcription factor-level as they relate to the gene NR1I3. Furthermore, this assay endpoint can be referred to as a primary readout, because this assay has produced multiple assay endpoints where this one serves a reporter gene function. To generalize the intended target to other relatable targets, this assay endpoint is annotated to the nuclear receptor intended target family, where the subfamily is non-steroidal.
Human liver HepG2 cells are transiently transfected with multiple reporter transcription units (MRTUs) in 6-well plates using FuGene 6 reagent (Roche; 3 ml FuGene/1 mg DNA). The MRTU constructs are regulated by a cis-regulating element (promoter). […] A major difference between the CIS and TRANS system is that in CIS activities of endogenous TFs are measured, whereas the TRANS assay evaluates changes in activities of exogenous, chimeric NR-Gal4 proteins. […] At the end of 24 hour incubation, total RNA was isolated using TriZol reagent (Invitrogen). The isolated RNA is then reverse-transcribed using oligo(dT) primer and Mo-MLV reverse transcriptase (Invitrogen) with DNAse I (Ambion) treatment for 30 min. The one-tenth of the produced cDNA was amplified by PCR using Taq DNA polymerase (Invitrogen) and two reporter sequence-specific primers. The PCR products were fluorescently labeled by primer extension with 6-arboxyfluorescein (6-FAM) 5'-labeled reporter sequence-specific primer (2 min at 95 C, 20 s at 68 C and 10 min at 72 C) and these products were digested with 5U of HpaI (New England Biolabs) for 2h at 37 C. The fragments were purified using Qiaquick PCR columns (Qiagen), analyzed on an ABI 3130xL genetic analyzer (Applied Biosystems) with peak positions identified by using a set of X-rhodamine (ROX)-labeled MapMarker1000 molecular weight standards (BioVentures). The raw capillary electrophoresis data was processed using Attagraph software (Attagene).
On to `CCC(C)(C)C1CCC(OC)CC1` (stereo not given), for which the result was inactive.

As for `O=C(O)c1cc2ccccc2cc1O`, the molecule was called inactive.

For `C1CCCNCC1`, the molecule was classed as inactive.

With `CCCC[N+](C)(CCCC)CCCC`, the molecule was called inactive.

On to `COC(=O)c1cccc(C(=O)OC)c1`, for which the molecule was called inactive.

Turning to `CC1=CCC(=C(C)C)CC1`, the call was inactive.

With `Brc1cc(Br)cc(Br)c1`, the molecule was called inactive.

Take `CC(C)Cc1ccc(C(C)C(=O)O)cc1` (stereo not given): the outcome was inactive.

For the molecule `Cc1ccccc1S`, the molecule was called inactive.

With `CC12CCC(C1)C(C)(C)C2O` (stereo not given), the outcome was inactive.

Regarding `O=C1OCc2ccccc21`, the result was inactive.

With `O=c1cc[nH]cc1`, the call was inactive.

As for `CC1=CCC(C(C)C)=CC1`, the outcome was inactive.

For `CC(C)N(c1ccccc1)C(C)C`, the result was inactive.

In the case of `CC1=C(C=O)C(C)(C)CCC1`, the molecule was called inactive.

As to `C=C(C)C(=O)OCCN(C)C`, the molecule was classed as inactive.

Turning to `CC(C)CCOC(=O)CC(C)C`, the molecule was called inactive.

Regarding `CC=CC(=O)C1=C(C)C=CCC1(C)C`, the outcome was inactive.

With `COC(=O)C(C)Oc1ccc(Oc2ncc(C(F)(F)F)cc2Cl)cc1` (stereo not given), the molecule was classed as inactive.

With `CC(C)OB(OC(C)C)OC(C)C`, the outcome was inactive.

`c1ccc2c(c1)-c1ccc3ccc4cccc5cc-2c1c3c45`: the molecule was classed as inactive.

Regarding `CC(=O)CCC(=O)O`, the call was inactive.

Turning to `C=CC(C)(CCC=C(C)C)OC(=O)CC` (stereo not given), the call was inactive.

In the case of `NC(=O)NC(N)=O`, the outcome was inactive.

`CCC(CC)CO`: the call was inactive.

On to `COc1ccc(C(C)=O)cc1`, for which the molecule was classed as inactive.

`Nc1cc([N+](=O)[O-])ccc1C(=O)O`: the call was inactive.

Take `CCCCCC#CC(=O)OC`: the molecule was called inactive.

Regarding `CCCCOCCOC(=O)c1ccccc1C(=O)OCCOCCCC`, the result was inactive.

As for `CC(C)(C)c1ccc(S)cc1`, the call was inactive.

Consider `CCCCOCCOCCOCCO`, for which the call was inactive.

In the case of `CCNC(=S)NCC`, the call was inactive.

As for `CC(C)COC(=O)c1ccccc1O`, the molecule was classed as inactive.

In the case of `C[C@H](CCC(=O)O)[C@H]1CC[C@H]2[C@@H]3CC[C@@H]4C[C@H](O)CC[C@]4(C)[C@H]3CC[C@]12C`, the result was inactive.

Consider `CCCCOCC(C)OCC(C)O` (stereo not given), for which the outcome was inactive.

On to `COc1ccccc1NC(=O)CC(C)=O`, for which the molecule was called inactive.

`CCCCCCCCSCc1cc(C)c(O)c(CSCCCCCCCC)c1`: the result was inactive.

As for `CC/C=C\C#N`, the call was inactive.

For `CC(=O)CC(C)(C)C1CCCCC1`, the result was inactive.

In the case of `c1ccc(OCCOc2ccccc2)cc1`, the outcome was inactive.
